High-throughput results: PubChem, several laboratories
CCHF vOTU inh-1 = CCHFV vOTU protease inhibitors, primary screen, biochemical, Pep-AMC substrate, fluorescence; AID 651958, 2012; inhibition, % at 11.5 µM; 370,000 compounds, 0.55% hits; further: 0% = vehicle wells with enzyme and 100% = no enzyme wells
Mtb hypoxia rep = PubChem AID 1159583. M. tuberculosis hypoxia-regulated fluorescent reporter, fluorescence. fluorescence inhibition, % (test concentration not listed). 300,000 compounds, 0.1% hits; in the data active means fluorescence inhibition mostly above about 23%, no sharp cut-off; inactive means mostly below about 17%
Mtb bLac sens = beta-lactam sensitization of Mtb H37Rv, H37Rv. M. tuberculosis H37Rv growth with meropenem, percent inhibition. 330,000 compounds, 0.27% hits. AID 434955, 2010. inhibition, % at 25 µM; call rule not given here;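 further: growth measured after seven days incubation then overnight dye step; 0% = bacteria only wells and 100% = bacteria with antibiotic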
RecA splice inh = Mtb RecA intein splicing inhibitors, primary screen, biochemical, fluorescence, HTS; Protein RecA (Mycobacterium tuberculosis (strain ATCC 25618 / H37Rv)), P9WHJ3; cell-free RecA intein splicing; inhibition, % (test concentration not listed); 290,000 compounds, 0.75% hits; AID 2221, 2009; in the data active means inhibition above about 30%; inconclusive means no clear call, values can overlap the other calls;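 further: 0% = vehicle wells and 100% = reference inhibitor control wells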
Target sequence (P9WHJ3 whole entry, looked up, canonical isoform): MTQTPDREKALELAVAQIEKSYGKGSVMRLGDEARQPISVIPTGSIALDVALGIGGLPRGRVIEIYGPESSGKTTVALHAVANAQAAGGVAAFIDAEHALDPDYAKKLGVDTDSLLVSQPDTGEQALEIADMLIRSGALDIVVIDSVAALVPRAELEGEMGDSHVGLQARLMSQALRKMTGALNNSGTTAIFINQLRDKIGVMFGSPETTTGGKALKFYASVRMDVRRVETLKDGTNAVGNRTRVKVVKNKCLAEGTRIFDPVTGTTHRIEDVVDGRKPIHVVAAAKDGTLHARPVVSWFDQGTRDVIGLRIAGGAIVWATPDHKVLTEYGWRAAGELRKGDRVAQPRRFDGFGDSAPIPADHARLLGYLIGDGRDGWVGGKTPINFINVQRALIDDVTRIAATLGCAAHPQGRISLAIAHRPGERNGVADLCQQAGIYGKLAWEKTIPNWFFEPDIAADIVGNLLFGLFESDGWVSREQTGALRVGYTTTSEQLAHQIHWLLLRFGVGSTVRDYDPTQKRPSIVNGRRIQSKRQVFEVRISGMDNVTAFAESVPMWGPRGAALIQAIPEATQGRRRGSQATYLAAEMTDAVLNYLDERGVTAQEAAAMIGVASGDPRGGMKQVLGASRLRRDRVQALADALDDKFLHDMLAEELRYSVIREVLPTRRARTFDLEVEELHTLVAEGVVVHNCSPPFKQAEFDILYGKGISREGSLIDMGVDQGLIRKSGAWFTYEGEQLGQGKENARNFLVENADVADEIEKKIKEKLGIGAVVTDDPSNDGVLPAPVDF
PfHsp40 rescue = rescue of yeast from PfHsp40 toxicity, primary screen, S. cerevisiae, ATP luminescence | AID 504582, 2011 | S. cerevisiae expressing PfHsp40, growth rescue | 340,000 compounds, 0.68% hits | growth rescue, % at 12.5 µM; in the data active means growth rescue above about 28%, passing the limit was not always enough; inconclusive means no clear call, values can overlap the other calls;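 further: yeast W303a lacking pdr1 and pdr3 grown in galactose medium; growth measured after three days at 30 °C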
CCHF vOTU inh-2 = CCHFV vOTU protease inhibitors, confirmation, biochemical, Pep-AMC substrate, fluorescence; shares compounds with CCHF vOTU inh-1; Recombinant CCHFV vOTU; inhibition, % at 11.5 µM; 1,900 compounds, 17% hits; AID 686976, 2013
* marks the source's active call; other numbers are inactive results; ? = inconclusive; · = no result shown. Compounds with a hit are over-represented: about 1.7% of the library has one in this group of screens. Unless noted, no stated cut-off is given here; in the data, active means inhibition above about 30%; inactive means the rest.

SMILES	CCHF vOTU inh-1	Mtb hypoxia rep	Mtb bLac sens	RecA splice inh	PfHsp40 rescue	CCHF vOTU inh-2
CC(C)(Oc1ccc(Cl)cc1)C(=O)NC1=NN(c2ccccc2)C(=O)C1	5	-4	3	12	1	·
CCS(=O)(=O)c1ccc2oc(Nc3ccc(C(C)(C)C)cc3)nc2c1	30*	-4	4	2	2	-9
O=C(C1=C(O)C(=O)N(CCN2CCOCC2)C1c1ccccn1)c1cccs1 (stereo unspecified)	31*	16	-5	0	0	-10
CCCCC[C@@H](C)N1C[C@@H](COCc2ccccc2)Oc2cc(N3CC[C@@H](N(C)C)C3)ccc2S1(=O)=O	35*	·	·	·	·	2
CCSc1nc(=S)cc(C)[nH]1	31*	1	7	0	4	-25
Nc1cc(S(=O)(=O)O)cc2ccc(S(=O)(=O)O)cc12	44*	21	·	·	16	-97
O=S1(=O)N=C(N(CCO)N=Cc2ccccc2)c2ccccc21	·	16	·	·	·	·
COC(=O)C1=C(c2ccc(-c3ccccc3)c(F)c2)CC2CCC1N2C(=O)NCc1cccc2ccccc12 (stereo unspecified)	·	-9	·	·	·	·
COc1ccc(S(=O)(=O)N(C)C[C@@H]2Oc3cc(C#CC4CCCCC4)ccc3S(=O)(=O)N([C@@H](C)CO)C[C@@H]2C)cc1	32*	·	·	·	·	-8
NC(=S)NNc1cccc2cccnc12	101*	6	8	28	-2	34*
O=C(C1CC=CC2CCN(Cc3ccc(Cl)c(Cl)c3)C(=O)C21)N1CCOCC1 (stereo unspecified)	·	7	·	·	·	·
CCC(NC(=O)Nc1ccc(O)cc1)(C(F)(F)F)C(F)(F)F	63*	·	-4	·	1	3
CCOC(=O)c1ccc([N+](=O)[O-])c(CS(=O)(=O)c2ccc(Cl)cc2)c1	-7	7	3	1	2	·
NC(=O)C1CC2(CC(c3cccc(NC(=O)COc4ccc(Cl)cc4)c3)=NO2)CN1C(=O)c1ccccc1 (stereo unspecified)	·	4	·	·	·	·
CC1CCN(c2ccc(C=NNc3nncn3N)cc2[N+](=O)[O-])CC1	·	-6	·	·	·	·
COC(=O)c1sc(N2C(=O)C(O)=C(C(=O)c3ccc(C)o3)C2c2ccc([N+](=O)[O-])cc2)nc1C (stereo unspecified)	31*	7	-4	1	-2	-1
COc1ccc(S(=O)(=O)Nc2ccccc2)cc1	-9	15	-3	2	-1	·
CCc1ccc([C@@H]2CC=C(C(=O)O)[C@H](c3ccc(C)cc3)N2S(=O)(=O)c2ccc(C)cc2)cc1	32*	-4	4	·	14	16
COC(=O)c1c(C)[nH]c(C(=O)C(C)OC(=O)C2CC(=O)N(CCc3ccccc3)C2)c1C (stereo unspecified)	33*	18	6	·	0	-6
Cc1nc(N2CCN(C(=O)c3ccco3)CC2)c2c3c(sc2n1)CCCC3	12	11	88	7	?	·
O=C(/C(C=Nc1ccc(F)cc1)=C(/O)c1ccco1)C(F)(F)F	33*	12	-4	-1	0	-6
O=C(Nc1nc(-c2ccncc2)cs1)c1ccc(S(=O)(=O)N2CCOCC2)cc1	39*	-1	-7	-5	-1	-7
Cc1cc(NS(=O)(=O)c2ccc(NC(=O)COc3c(C)cc(Br)cc3C)cc2)no1	31*	-6	3	-5	3	-11
CC(C)CNC(=O)C(=O)NNC(=O)C1CCCCC1	-6	3	3	0	0	·
COc1ccccc1N1CCN(C(=O)C2CC2)CC1	-9	12	6	0	·	·
SMILES	CCHF vOTU inh-1	Mtb hypoxia rep	Mtb bLac sens	RecA splice inh	PfHsp40 rescue	CCHF vOTU inh-2
CCOC(=O)c1sc(N(Cc2ccccc2)C(=O)COC(=O)c2ccccc2O)nc1C	-2	·	8	-2	-2	·
Cn1c(=S)n(N=Cc2cccs2)c2ccccc21	·	13	·	·	·	·
Cc1cc(NS(=O)(=O)c2ccc(NC(=O)c3oc4ccccc4c3C)cc2)no1	31*	13	34	2	2	-5
CCCC(=O)NC(c1ccc(Cl)cc1Cl)c1ccc2cccnc2c1O (stereo unspecified)	4	·	4	2	-2	·
C=CCNC(=O)c1cccc2c1C(=O)c1ccc(N3CCOCC3)cc1S2(=O)=O	31*	11	-1	·	-1	-7
O=C(Cn1c2ccccc2c(=O)c2ccccc21)NN=Cc1cc([N+](=O)[O-])ccc1N1CCCCCC1	·	-1	·	·	·	·
O=C(NN=Cc1ccc[nH]1)c1ccc(Cl)cc1	·	1	·	·	·	·
O=C(CCN1C(=O)/C(=C\C=C\c2ccccc2)SC1=S)Nc1cccc(C(=O)O)c1	33*	16	0	8	0	5
Cc1ccc(NC(=O)c2ccccc2NS(=O)(=O)c2ccc(Cl)s2)cc1S(=O)(=O)N1CCOCC1	31*	0	-3	3	6	9
COc1ccccc1C1=CC(=O)CC(c2ccc(Cl)cc2)C1 (stereo unspecified)	·	9	·	·	·	·
CCc1ccc(Nc2ccc3nonc3c2[N+](=O)[O-])cc1	-9	-12	32	6	-2	·
CCCCCCSC1=C(C#N)C(=O)NC2(CCCCC2)S1	35*	1	2	5	4	-3
c1cc2c3c(cccc3c1)NC1(CCCCC1)N2	30*	10	2	22	-2	17
O=C(NC1(O)C(=O)c2ccccc2C1=O)c1ccc(C(F)(F)F)cc1	81*	-2	4	7	·	35*
C[C@H](CO)N1C[C@H](C)[C@@H](CN(C)C(=O)NC2CCCC2)Oc2cc(Br)ccc2S1(=O)=O	30*	·	·	·	·	-10
CCOc1cc(C=C2C(=O)ON=C2C)ccc1OCc1ccccc1	·	0	·	·	·	·
Brc1ccc(C=NNc2ccccc2)cc1	·	12	·	·	·	·
COc1ccc(OCC(=O)NNC(=O)C(=O)Nc2cc(OC)ccc2OC)cc1	35*	0	67	-3	-1	3
CCCCC(=O)NC(c1ccc(Cl)cc1)c1ccc2cccnc2c1O (stereo unspecified)	17	·	1	-4	-1	·
COc1ccc(C=Cc2nc(C)c(-c3ccccc3)c(=O)[nH]2)cc1OC	·	1	·	·	·	·
C=CCn1c2ccccc2c2nnc(SCCCn3c(=O)[nH]c4ccccc43)nc21	31*	-5	·	·	4	-4
O=C(Nc1ccc(O)cc1C(=O)O)c1ccc(NC(=O)c2ccco2)cc1	37*	5	-12	·	0	-3
COc1ccc(-c2sc3cc(OC)c(OC)cc3c2-c2ccc(O)cc2)cc1	33*	0	-4	·	-1	-1
COc1ccc(OCC(=O)NC(=S)Nc2ccc3c4c(cccc24)CC3)cc1	30*	-8	1	0	0	2
